Drawing on PubChem BioAssay AID828 (The Scripps Research Institute Molecular Screening Center, 2007), this text covers inhibition for 74 compounds.

The campaign covered roughly 140,000 compounds. About 550 (0.39%) were called active. The sample as a whole holds a higher share of actives than the screen did. A number with no mark means an inactive call. No stated cut-off is given here; in the data, active means inhibition above about 27%; inactive means the rest.

Chain of Galanin receptor type 2 (Homo sapiens) (O43603 whole entry, looked up): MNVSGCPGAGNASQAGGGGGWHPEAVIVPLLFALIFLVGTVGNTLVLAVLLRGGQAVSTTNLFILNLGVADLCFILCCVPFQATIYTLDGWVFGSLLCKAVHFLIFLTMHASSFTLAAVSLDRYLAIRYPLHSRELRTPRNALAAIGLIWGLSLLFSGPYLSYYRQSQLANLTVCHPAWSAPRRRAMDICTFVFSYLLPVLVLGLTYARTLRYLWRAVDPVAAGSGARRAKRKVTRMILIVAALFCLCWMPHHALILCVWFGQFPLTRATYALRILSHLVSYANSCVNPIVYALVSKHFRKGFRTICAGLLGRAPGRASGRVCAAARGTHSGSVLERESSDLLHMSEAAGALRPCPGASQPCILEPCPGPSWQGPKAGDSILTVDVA

The assay has as its target Galanin receptor type 2 (Homo sapiens) (UniProt O43603). In words: blockers of human galanin receptor 2 – cell-based, primary screen (AID 828).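 Further: cells stimulated with galanin 1-16 at roughly its EC80; 0% = agonist challenge control and 100% = basal control without agonist.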 Particulars: GALR2-expressing cells, antagonist mode; at 4 µM; stronger effect = higher value.
On to `O=C(/C=C/c1ccccc1)Nc1nnc(SCC(=O)c2ccc3ccccc3c2)s1`, for which the inhibition (as a rule, the change of the read-out against control, counted positive when it falls) is -9.23%.

Regarding `COc1ccc(CNC(=O)CN(Cc2ccc(Cl)cc2)S(C)(=O)=O)cc1`, the inhibition was -0.09%.

As for `COc1ccc(-c2cc(C(=O)NC(Cc3c[nH]c4ccccc34)C(=O)O)c(C)o2)cc1OC` (centres undefined), the inhibition was 2.65%.

Regarding `O=C(COC(=O)C1CC2C=CC1C2)Nc1ccccc1` (centres undefined), the inhibition was -0.08%.

For the compound `FC(F)(F)c1cnc(Oc2ccccc2-c2nnc(-c3ccc(Cl)cc3)o2)c(Cl)c1`, the inhibition is 99.8% (active).

With `CC(=O)Nc1ccc(S(=O)(=O)Nc2nc(-c3ccc(C(C)(C)C)cc3)cs2)cc1`, the inhibition is -2.4%.

Take `COc1cc2c(cc1O)[C@H](Cc1ccc(Oc3cc(C[C@@H]4NCCc5cc(OC)c(O)cc54)ccc3O)cc1)NCC2`: the inhibition was 1.51%.

For `COc1ccc(C)cc1S(=O)(=O)N(CC(=O)Nc1cccc([N+](=O)[O-])c1)c1ccc(C)cc1`, the inhibition is -2.05%.

Regarding `Cc1cc(C(=O)COc2ccccc2[N+](=O)[O-])c(C)n1-c1cccc(S(=O)(=O)N2CCOCC2)c1`, the inhibition was -3.23%.

Consider `COC(=O)c1cc(NC(=O)Cc2ccccc2[N+](=O)[O-])ccc1Cl`, for which the inhibition was 16.4%.

With `N#Cc1cccc(NC(=O)COC(=O)c2ccccc2C(=O)c2ccc(Cl)c([N+](=O)[O-])c2)c1`, the inhibition was 68.1% (active).

For `Cc1ccc(CC2S/C(=C(/C#N)C(=O)N3CCOCC3)N(c3ccccc3)C2=O)cc1` (centres undefined), the inhibition was -9.98%.

As for `CCCSc1nc2[nH]ncc2c(=O)[nH]1`, the inhibition is -7.72%.

For `CS(=O)(=O)N(CC(=O)Nc1ccc(Cl)c(Cl)c1)C1CCCCC1`, the inhibition is -3.02%.

For the compound `CCOC(=O)NC(=O)CSc1nnc(SCCC(=O)O)s1`, the inhibition was -4.2%.

With `O=C(N/N=C/c1ccccn1)C12CC3CC(CC(C3)C1)C2`, the inhibition was -0.89%.

In the case of `Cc1cccc(-n2c(C)cc(/C=N/NC(N)=S)c2C)c1`, the inhibition was -7.75%.

For the compound `CC(NC(=S)Nc1ccc(S(N)(=O)=O)cc1)c1ccc2c(c1)OCO2` (centres undefined), the inhibition was 4.43%.

In the case of `CN(C)c1ccc(C(CNC(=O)c2ccc(F)cc2)c2c[nH]c3ccccc23)cc1` (centres undefined), the inhibition was 5.85%.

Regarding `C=CCNC(=O)COC(=O)c1ccccc1C(=O)N(C)C1CCCCC1`, the inhibition is -14.8%.

Turning to `COc1ccc(/C=C2/C(=O)OCc3cc(OC)c(OC)cc32)c(OC)c1`, the inhibition was 2.64%.

With `O=C(CSc1nc2ccc([N+](=O)[O-])cc2[nH]1)c1ccc(Cl)cc1`, the inhibition is 5.51%.

Regarding `CC1(C)CC(=O)C/C(=N\NC(=O)c2cccs2)C1`, the inhibition is 9.6%.

With `O=C(CNC(=O)OCc1ccccc1)Oc1cc2oc(=O)cc(-c3ccccc3)c2cc1Cl`, the inhibition was 31.1% (active).

In the case of `CC1CCc2sc(C(=O)N/N=C/C3CCCCC3)cc2C1` (centres undefined), the inhibition is -7.82%.

Regarding `CCn1c(=O)cc(SCC(=O)NCCC2=CCCCC2)c2ccccc21`, the inhibition is -16%.

Take `COc1cccc(NC(=O)Cc2ccc(C)cc2)c1`: the inhibition is 4.68%.

Take `Cc1cc(C)cc(OCC(=O)Nc2nc3ccc([N+](=O)[O-])cc3s2)c1`: the inhibition was 7.65%.

With `CC1=C/C(=N\OS(=O)(=O)c2ccccc2)C=CC1=O`, the inhibition is 53.5% (active).

Take `CC(Cc1cccs1)NC(=O)c1cccc(Cl)c1` (centres undefined): the inhibition was 3.36%.

For `COc1ccc([N+](=O)[O-])cc1NC(=O)c1ccc(N(Cc2ccccc2C)S(C)(=O)=O)cc1`, the inhibition is 10.8%.

For the compound `Cc1cccc(-c2nc3ccccc3c(=O)n2NC(=O)Cc2ccc(Cl)cc2)c1`, the inhibition is -8.75%.

For the compound `NS(=O)(=O)c1ccc(CCNC(=S)Nc2ccc(S(N)(=O)=O)cc2)cc1`, the inhibition is 5.94%.

Take `CCCCCCCCCOC1OC(CO)C(O)C(O)C1NC(C)=O` (centres undefined): the inhibition is -2.61%.

As to `O=C1Nc2ccccc2C12Nc1ccccc1S2` (centres undefined), the inhibition is 6.08%.

For the compound `Cc1cc(C)cc(NS(=O)(=O)c2ccc(Oc3ncc(C(F)(F)F)cc3Cl)cc2)c1`, the inhibition was -0.6%.

For `N=C1C(=O)OCC1c1ccccc1NC(=O)CN1CCCCC1` (centres undefined), the inhibition was 0.12%.

Regarding `Cc1cc(N2CCN(Cc3ccc4c(c3)OCO4)CC2)n2ncnc2n1`, the inhibition is -5.12%.

In the case of `Cc1ccc(S(=O)(=O)/N=S(\C)C(C)C)cc1` (centres undefined), the inhibition is 0.24%.

Turning to `Cc1ccc(-c2nc3ccccc3[nH]2)cc1N`, the inhibition is 4.32%.

`COCC(C)NC(=O)c1ccc(-n2nc(C(F)(F)F)cc2-c2cccs2)cc1` (centres undefined): the inhibition was -1.6%.

With `O=C(COc1ccccc1F)NNC(=O)c1ccc(N2CCCCC2)c([N+](=O)[O-])c1`, the inhibition was -5.34%.

`O=C(/C=C/Sc1ncn[nH]1)c1ccc(Cl)cc1`: the inhibition was 36.3% (active).

In the case of `CC1CN(C(=S)SCC(=O)c2ccccc2)CC(C)O1` (centres undefined), the inhibition is -1.6%.

As for `O=c1c2c(ncn1Cc1ccccc1)nc1n2CCC1`, the inhibition is 11.2%.

Regarding `CC(=O)c1c(C)[nH]c(C(=O)NCc2ccc(C)cc2)c1C`, the inhibition is -10.3%.

On to `O=[N+]([O-])c1ccc(N2CCN(S(=O)(=O)c3ccccc3)CC2)cc1N1CCc2ccccc2C1`, for which the inhibition is 1.38%.

Consider `Cc1cc(C)c[n+](-c2nc3ccccc3nc2[N-]S(=O)(=O)c2cccs2)c1`, for which the inhibition is -5.36%.

Regarding `COC(=O)Cc1cc(=O)oc2c(C)c(O)ccc12`, the inhibition was 39.2% (active).

As to `Cc1ccc(Nc2nc(CSc3nnc(-c4ccncc4)n3-c3ccccc3C)cs2)cc1`, the inhibition is -7.55%.

For the compound `CCCCc1ccc(NC(=S)N2CCCC(CO)C2)cc1` (centres undefined), the inhibition is -8.34%.

Take `O=C1CCCN1CCCNc1ncnc2c1[nH]c1ccccc12`: the inhibition is 22.8%.

With `CNC(=O)c1ccsc1NC(=O)c1ccc(S(=O)(=O)N2CCOCC2)cc1`, the inhibition is -4.99%.

In the case of `Cc1ccc(NC(=O)Cn2nc(C)c3ccccc3c2=O)c(C)c1`, the inhibition was 8.82%.

On to `O=C(CSC(=S)N1CCOCC1)c1ccccc1`, for which the inhibition was 5.48%.

`COc1ccc(C2COC(=O)C2=N)c(NC(=O)c2ccccc2)c1` (centres undefined): the inhibition was -8.91%.

Regarding `Cc1ccc(OCC(=O)OC(C)CN(C)Cc2ccccc2)cc1` (centres undefined), the inhibition is -4.66%.

As for `O=C(Oc1cccc(N2C(=O)C3C4c5ccccc5C(c5ccccc54)C3C2=O)c1)c1ccco1` (centres undefined), the inhibition is 1.71%.

As to `CC(=O)Nc1ccc(S(=O)(=O)NC(C)C(=O)OCC(=O)NC2CCCC2)cc1` (centres undefined), the inhibition was 11.3%.

Consider `O=C(CN1CCc2ccccc21)NC(c1ccccc1)c1ccccc1`, for which the inhibition was -11.2%.

Consider `Fc1ccc2[nH]c3c(N4CCSCC4)ncnc3c2c1`, for which the inhibition is 22.8%.

Turning to `CCC1C=C(c2ccccc2)C=CN=C1N(CC)CC` (centres undefined), the inhibition is 15%.

`COc1ccc(/C=N/Nc2ncnc3sc4c(c23)CCCC4)cc1O`: the inhibition is 0.22%.

`COC(=O)Cc1ccc(N(Cc2ccccc2F)S(=O)(=O)c2ccc(Br)cc2)cc1`: the inhibition is -3.96%.

With `COC(=O)COc1ccc2oc(=O)cc(C)c2c1`, the inhibition was 4.15%.

On to `CCCOC(=O)c1c(NC(=O)c2cnn3c2NC(c2ccccc2)CC3C(F)(F)F)sc2c1CCCC2` (centres undefined), for which the inhibition is -6.74%.

On to `Cc1ccc(-n2c(C)cc(C(=O)CSc3nnc4ccccn34)c2C)cc1`, for which the inhibition is 3.5%.

As to `c1ccc2[nH]c(-c3nc4ccccc4[nH]3)nc2c1`, the inhibition was 35.5% (active).

Take `CCC(CC)c1nnc(NC(=O)/C=C/c2ccco2)s1`: the inhibition is 8.13%.

For `O=C(Nc1ccccc1)c1nnsc1S(=O)(=O)c1ccc(Cl)cc1`, the inhibition is 42.4% (active).

Consider `COC(=O)C(NC(=O)c1ccc(OC)cc1)(Nc1ncc(S(=O)(=O)c2ccc([N+](=O)[O-])cc2)s1)C(F)(F)F` (centres undefined), for which the inhibition is -4.68%.

On to `NS(=O)(=O)c1ccc(NC(=O)COC(=O)C2(c3ccc(F)cc3)CCCC2)cc1`, for which the inhibition is 10.9%.

As for `CC(=O)Nc1cc(C(=O)O)ccc1S(=O)(=O)c1ccc(Cl)cc1`, the inhibition is 4.42%.

Regarding `CC(Sc1nc(-c2ccccc2)cc(C(F)(F)F)n1)C(=O)Nc1ccc2c(c1)OCO2` (centres undefined), the inhibition is 0.9%.
